Where “and” joins values, the source holds several entries; their conditions need not be identical. Equal values may be shown once. Inconclusive results are not listed. Some compounds were tested as several samples or in several runs, with calls that do not always agree. Calls of active or inactive are those of the source. Rule for the calls, unless noted: active = hit-call score of the fitted dose curve at least 0.9, where 1 is the maximum; inconclusive = response in the unintended direction; inactive = score below 0.9.
What was measured:
[1] = BSK_4H_Eotaxin3: BioMAP Diversity Plus: 4H Assay for Eotaxin 3 Biomarker Activity (AID 2283000; active = hit-call score of the fitted dose curve at least 0.9, where 1 is the maximum; inactive = score below 0.9); settings: primary human endothelial cells (HUVEC); actives raise or lower the signal
Outline: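 HUVEC, 24 h post-dose, ELISA for Eotaxin-3/CCL26. Gain or loss of signal fitted bidirectionally vs DMSO baseline.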

[2] = target: human Peroxisome Proliferator-activated Receptor alpha (PPARa), PPARA (gene 5465) (UniProt Q07869); experiment: ATG_PPARa_TRANS: Attagene TRANS-FACTORIAL HepG2 Assay for human Peroxisome Proliferator-activated Receptor alpha (PPARa) (AID 2283001);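 for AC50: potency for gain of reporter signal over DMSO so agonist or activator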
human Peroxisome Proliferator-activated Receptor alpha (PPARa), PPARA (gene 5465), sequence (Q07869 whole entry, looked up, the tested form may be a part): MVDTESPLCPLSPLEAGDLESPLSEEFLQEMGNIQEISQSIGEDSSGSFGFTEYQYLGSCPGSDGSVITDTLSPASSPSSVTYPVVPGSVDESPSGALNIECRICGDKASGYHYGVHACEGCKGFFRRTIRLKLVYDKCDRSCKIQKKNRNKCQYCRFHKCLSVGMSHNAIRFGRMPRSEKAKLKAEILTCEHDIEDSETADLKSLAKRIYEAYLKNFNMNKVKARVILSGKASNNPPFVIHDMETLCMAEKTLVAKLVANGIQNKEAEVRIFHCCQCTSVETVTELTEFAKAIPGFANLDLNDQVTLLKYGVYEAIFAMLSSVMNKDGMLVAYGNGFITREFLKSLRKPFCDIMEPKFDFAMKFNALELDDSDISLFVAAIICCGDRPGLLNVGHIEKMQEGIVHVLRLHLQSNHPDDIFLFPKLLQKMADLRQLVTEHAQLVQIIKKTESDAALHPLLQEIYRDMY
Outline: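 HepG2 cells transiently transfected with multiplexed GAL4-UAS reporters driven by exogenous chimeric NR-Gal4 proteins; reporter mRNA measured after 24 h dosing. Read-out by RT-PCR, 6-FAM labelling, HpaI digestion and capillary electrophoresis; gain of signal versus DMSO.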

[3] = target: human Peroxisome Proliferator-activated Receptor delta (PPARd), PPARD (gene 5467) (UniProt Q03181); experiment: ATG_PPARd_TRANS: Attagene TRANS-FACTORIAL HepG2 Assay for human Peroxisome Proliferator-activated Receptor delta (PPARd) (AID 2283002)
human Peroxisome Proliferator-activated Receptor delta (PPARd), PPARD (gene 5467), sequence (Q03181 whole entry, looked up, the tested form may be a part): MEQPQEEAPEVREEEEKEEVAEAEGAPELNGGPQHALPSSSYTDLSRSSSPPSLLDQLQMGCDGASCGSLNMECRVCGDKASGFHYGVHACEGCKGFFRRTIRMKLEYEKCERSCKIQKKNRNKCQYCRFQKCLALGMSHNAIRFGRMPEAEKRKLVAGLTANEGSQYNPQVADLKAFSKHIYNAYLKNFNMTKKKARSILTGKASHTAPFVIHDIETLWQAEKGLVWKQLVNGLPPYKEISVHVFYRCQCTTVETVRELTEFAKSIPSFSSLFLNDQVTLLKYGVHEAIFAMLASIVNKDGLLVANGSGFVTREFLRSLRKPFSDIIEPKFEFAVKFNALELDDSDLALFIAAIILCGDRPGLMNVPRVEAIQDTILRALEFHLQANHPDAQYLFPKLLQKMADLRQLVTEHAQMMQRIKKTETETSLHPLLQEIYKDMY
Outline: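 Read-out: reporter mRNA induction, quantified by fluorescent RT-PCR products resolved by capillary electrophoresis. Human HepG2 liver cells carried transiently transfected Gal4-UAS reporter constructs with chimeric NR-Gal4 fusions. Cells were dosed for 24 h; DMSO served as baseline.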

[4] = read-out: Intercellular Adhesion Molecule 1 (ICAM1), ICAM1 (gene 3383); experiment: BSK_3C_ICAM1: BioMAP Diversity Plus: 3C Assay for Intercellular Adhesion Molecule 1 (ICAM1) Biomarker Activity (AID 2283003; active = hit-call score of the fitted dose curve at least 0.9, where 1 is the maximum; inactive = score below 0.9); settings: primary human endothelial cells (HUVEC); actives raise or lower the signal
Outline: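 HUVEC primary cells stimulated under 3C conditions; ICAM1 measured by ELISA 24 h after compound dosing. Curves fitted bidirectionally against the DMSO baseline. Overt cytotoxicity checked by SRB staining of parallel cultures.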

[5] = BSK_3C_Proliferation: Cell Proliferation Assessment in the BioMAP Diversity Plus: 3C Assay (AID 2283006; active = hit-call score of the fitted dose curve at least 0.9, where 1 is the maximum; inactive = score below 0.9;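 for AC50: potency may reflect either rise or fall in cell number versus DMSO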); settings: primary human endothelial cells (HUVEC)
Outline: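 Subconfluent HUVEC (3C system) cultured with chemical; relative cell number read at 48 h by sulforhodamine B total-protein staining (0.1% SRB after 10% TCA fixation, 560 nm). Bidirectional fit relative to DMSO.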

[6] = target: Retinoic acid receptor alpha (Homo sapiens) (UniProt P10276); experiment: ATG_RARa_TRANS: Attagene TRANS-FACTORIAL HepG2 Assay for human Retinoic Acid Receptor alpha (RARa) (AID 2283005)
Retinoic acid receptor alpha (Homo sapiens), sequence (P10276 whole entry, looked up, the tested form may be a part): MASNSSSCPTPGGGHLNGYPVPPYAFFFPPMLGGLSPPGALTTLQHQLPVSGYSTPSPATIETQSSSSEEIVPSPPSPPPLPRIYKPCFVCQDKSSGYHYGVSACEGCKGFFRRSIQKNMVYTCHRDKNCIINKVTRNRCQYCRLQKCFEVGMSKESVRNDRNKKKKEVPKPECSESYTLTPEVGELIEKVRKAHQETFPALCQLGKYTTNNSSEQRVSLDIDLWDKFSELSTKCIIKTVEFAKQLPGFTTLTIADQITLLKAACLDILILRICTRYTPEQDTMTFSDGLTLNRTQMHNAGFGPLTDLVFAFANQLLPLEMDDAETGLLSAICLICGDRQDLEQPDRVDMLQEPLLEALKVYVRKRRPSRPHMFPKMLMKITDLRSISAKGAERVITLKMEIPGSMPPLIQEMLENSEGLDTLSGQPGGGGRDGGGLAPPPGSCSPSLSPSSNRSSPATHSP
Outline: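 HepG2 transiently transfected with multiplex GAL4-UAS reporter units including a human RARa–GAL4 chimera; 24 h compound exposure. Reporter mRNA quantified by RT-PCR, 6-FAM labeling and capillary electrophoresis; gain of signal versus DMSO.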

[7] = target: Peroxisome proliferator-activated receptor gamma (Homo sapiens) (UniProt P37231); experiment: ATG_PPARg_TRANS: Attagene TRANS-FACTORIAL HepG2 Assay for human Peroxisome Proliferator-activated Receptor-gamma (PPARg) (AID 2283007)
Peroxisome proliferator-activated receptor gamma (Homo sapiens), sequence (P37231 whole entry, looked up, the tested form may be a part): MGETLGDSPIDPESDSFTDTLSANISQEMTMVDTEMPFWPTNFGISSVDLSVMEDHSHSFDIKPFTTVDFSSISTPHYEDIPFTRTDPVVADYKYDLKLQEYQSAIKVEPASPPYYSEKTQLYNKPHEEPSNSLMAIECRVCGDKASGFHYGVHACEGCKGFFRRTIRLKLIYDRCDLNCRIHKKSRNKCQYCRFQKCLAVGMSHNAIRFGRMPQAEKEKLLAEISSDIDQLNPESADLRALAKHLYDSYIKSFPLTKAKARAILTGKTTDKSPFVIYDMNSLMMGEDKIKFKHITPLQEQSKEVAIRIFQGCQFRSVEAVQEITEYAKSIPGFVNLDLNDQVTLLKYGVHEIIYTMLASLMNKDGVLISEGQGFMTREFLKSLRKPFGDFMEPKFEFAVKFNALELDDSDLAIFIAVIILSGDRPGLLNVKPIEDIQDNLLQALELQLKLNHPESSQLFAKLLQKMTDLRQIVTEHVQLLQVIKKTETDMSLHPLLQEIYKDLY
Outline: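 Liver-derived HepG2 cells expressing an exogenous NR-Gal4 chimera alongside GAL4-UAS reporter genes; 24 h exposure. Fluorescence of reporter RT-PCR products, separated by capillary electrophoresis, gives mRNA induction relative to DMSO.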

[8] = target: Nuclear receptor subfamily 1 group I member 2 (Homo sapiens) (UniProt O75469); experiment: ATG_PXR_TRANS: Attagene TRANS-FACTORIAL HepG2 Assay for human Pregnane X Receptor (PXR) (AID 2283008)
Nuclear receptor subfamily 1 group I member 2 (Homo sapiens), sequence (O75469 whole entry, looked up, the tested form may be a part): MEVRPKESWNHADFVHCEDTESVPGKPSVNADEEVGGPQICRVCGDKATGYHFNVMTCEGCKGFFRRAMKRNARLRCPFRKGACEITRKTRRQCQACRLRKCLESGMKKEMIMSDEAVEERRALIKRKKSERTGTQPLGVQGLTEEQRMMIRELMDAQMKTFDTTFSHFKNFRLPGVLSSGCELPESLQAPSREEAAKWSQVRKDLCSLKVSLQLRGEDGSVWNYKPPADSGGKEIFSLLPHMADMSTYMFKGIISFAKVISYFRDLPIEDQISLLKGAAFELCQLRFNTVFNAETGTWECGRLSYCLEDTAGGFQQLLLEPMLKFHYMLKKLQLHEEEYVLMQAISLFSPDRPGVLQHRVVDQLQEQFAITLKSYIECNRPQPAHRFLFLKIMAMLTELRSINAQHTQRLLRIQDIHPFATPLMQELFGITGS
Outline: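 Fluorescence intensity of FAM-labelled, HpaI-digested reporter amplicons, separated by capillary electrophoresis, quantifies induction. HepG2 cells with PXR-Gal4 trans-reporter system were exposed 24 h; DMSO defines baseline.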

[9] = target: human Retinoic Acid Receptor beta (RARb), RARB (gene 5915) (UniProt P10826); experiment: ATG_RARb_TRANS: Attagene TRANS-FACTORIAL HepG2 Assay for human Retinoic Acid Receptor beta (AID 2283004)
human Retinoic Acid Receptor beta (RARb), RARB (gene 5915), sequence (P10826 whole entry, looked up, the tested form may be a part): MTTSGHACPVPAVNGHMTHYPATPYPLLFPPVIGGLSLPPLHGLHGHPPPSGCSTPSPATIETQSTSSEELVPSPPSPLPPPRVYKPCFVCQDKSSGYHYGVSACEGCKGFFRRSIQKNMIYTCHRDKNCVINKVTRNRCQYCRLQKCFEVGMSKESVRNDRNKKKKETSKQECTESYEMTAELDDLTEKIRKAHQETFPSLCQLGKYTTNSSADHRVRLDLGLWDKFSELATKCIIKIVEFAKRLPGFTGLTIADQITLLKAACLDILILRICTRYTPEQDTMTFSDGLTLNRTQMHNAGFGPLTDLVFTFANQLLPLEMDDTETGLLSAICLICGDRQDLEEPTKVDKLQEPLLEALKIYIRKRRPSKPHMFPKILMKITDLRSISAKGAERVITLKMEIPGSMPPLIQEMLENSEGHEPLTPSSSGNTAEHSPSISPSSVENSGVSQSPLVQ
Outline: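 HepG2 cells transiently transfected with multiplexed GAL4-UAS reporter units expressing chimeric NR–Gal4 fusions; 24 h compound exposure. Reporter mRNA quantified by RT-PCR, 6-FAM labelling, HpaI digestion and capillary electrophoresis; gain-of-signal fitted against DMSO baseline.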

[10] = target: human RAR-related Orphan Receptor beta (RORb), RORB (gene 6096) (UniProt Q92753); experiment: ATG_RORb_TRANS: Attagene TRANS-FACTORIAL HepG2 Assay for human RAR-related Orphan Receptor beta (RORb) (AID 2283010)
human RAR-related Orphan Receptor beta (RORb), RORB (gene 6096), sequence (Q92753 whole entry, looked up, the tested form may be a part): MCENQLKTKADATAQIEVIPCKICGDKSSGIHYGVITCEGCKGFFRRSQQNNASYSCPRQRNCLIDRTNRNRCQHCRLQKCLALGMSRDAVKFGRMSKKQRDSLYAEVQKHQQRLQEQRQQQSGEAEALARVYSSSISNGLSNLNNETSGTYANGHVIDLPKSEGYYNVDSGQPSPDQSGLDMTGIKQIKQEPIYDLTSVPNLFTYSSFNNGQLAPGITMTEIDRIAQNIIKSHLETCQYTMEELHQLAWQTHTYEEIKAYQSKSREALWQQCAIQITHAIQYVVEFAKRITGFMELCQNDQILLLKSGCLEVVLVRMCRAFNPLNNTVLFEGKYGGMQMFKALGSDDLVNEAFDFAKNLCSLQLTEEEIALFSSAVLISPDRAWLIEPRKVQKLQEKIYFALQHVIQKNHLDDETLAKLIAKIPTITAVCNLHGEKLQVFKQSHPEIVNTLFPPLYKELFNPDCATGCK
Outline: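 HepG2 cells transiently transfected with GAL4-UAS reporter units expressing chimeric NR-Gal4 protein; reporter mRNA measured 24 h after dosing by RT-PCR, 6-FAM labelling and capillary electrophoresis. Gain-of-signal fitted relative to DMSO baseline.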

Measured: AC50

c1ccc(-c2ccccc2)cc1
inactive: [1] | [2] | [3] | [4] | [5]

Cc1ccccc1O
inactive: [1] | [2] | [4] | [6] | [5]

CC#Cc1cc(C)nc(Nc2ccccc2)n1
active: [2] 0.606 µM | [5] 17.9 µM | [7] 6.26 µM
inactive: [1] | [3] | [4] | [8]

O=C(O)C(F)(F)C(F)(F)C(F)(F)C(F)(F)C(F)(F)C(F)(F)C(F)(F)C(F)(F)C(F)(F)F
inactive: [3] | [4] | [9] | [6] | [10]
active: [1] 29.9 µM and 49.3 µM and 51.1 µM | [2] 33.4 µM and 24.7 µM and 23.9 µM | [4] 46.5 µM and 58.4 µM | [5] 36.3 µM and 46.6 µM and 45.4 µM | [7] 52.1 µM and 12.9 µM

CCC(C)c1cc([N+](=O)[O-])cc([N+](=O)[O-])c1O (stereo not drawn)
active: [1] 11.3 µM | [2] 49.6 µM | [5] 8.95 µM | [7] 17.3 µM | [8] 26.9 µM
inactive: [3] | [4] | [6]

CCNc1nc(NC(C)C)nc(SC)n1
inactive: [1] | [2] | [3] | [4] | [5] | [7] | [8]

O=C(O)C(F)(F)C(F)(F)C(F)(F)C(F)(F)C(F)(F)F
active: [2] 36.7 µM and 70.9 µM
inactive: [1] | [3] | [4] | [6] | [5] | [7] | [8]

CCCCCCCCCC[N+](C)(C)CCCCCCCCCC
active: [1] 4.08 µM | [4] 6.48 µM | [5] 1.8 µM
inactive: [2] | [6] | [7]

Clc1ccc(Cl)cc1
inactive: [1] | [2] | [3] | [4] | [9] | [5] | [7] | [8] | [10]

Cc1cc(O)ccc1Cl
inactive: [1] | [2] | [3] | [4] | [9] | [5] | [7]

NS(=O)(=O)C(F)(F)C(F)(F)C(F)(F)C(F)(F)C(F)(F)C(F)(F)C(F)(F)C(F)(F)F
active: [1] 30.6 µM and 46.8 µM and 54 µM | [2] 88.4 µM | [4] 56.8 µM and 51.5 µM | [5] 30.3 µM and 38.9 µM | [7] 100 µM and 59 µM and 41.8 µM
inactive: [2] | [3] | [4] | [9] | [6] | [10]

CCCCCCOC(=O)c1ccccc1C(=O)OCCCCCC
active: [5] 14.6 µM | [7] 12.9 µM
inactive: [1] | [2] | [3] | [4]

O=C(NC(=O)c1c(F)cccc1F)Nc1cc(Cl)c(OC(F)(F)C(F)F)c(Cl)c1
inactive: [1] | [2] | [3] | [4] | [6] | [5] | [7] | [8]

O=S(=O)(O)C(F)(F)C(F)(F)C(F)(F)C(F)(F)F
inactive: [1] | [2] | [3] | [4] | [5] | [7] | [8]

COc1ccc(O)c(C(C)(C)C)c1
inactive: [1] | [2] | [4] | [9] | [6] | [5] | [7]

Cc1ccccc1[N+](=O)[O-]
inactive: [1] | [2] | [4] | [5]

CCCCCCCCOC(=O)c1ccccc1C(=O)OCCCCCCCC
active: [1] 14 µM | [7] 38.4 µM
inactive: [2] | [4] | [6] | [5] | [8]

Cc1cc2c3c(c1)C(c1ccccc1)=N[C@@H](NC(=O)c1ccncc1)C(=O)N3CC2
active: [7] 1.71 µM
inactive: [1] | [2] | [3] | [4] | [9] | [5] | [10]

Nn1cnnc1
inactive: [1] | [2] | [4] | [9] | [5] | [7]

CC(C)(c1ccccc1)c1ccc(O)cc1
active: [1] 35.3 µM | [4] 36.4 µM | [7] 18.3 µM | [8] 2.93 µM [middle of 4 runs]
inactive: [2] | [3] | [9] | [6] | [7] | [10]

CCCCCCCCCc1ccc(O)cc1
active: [1] 15.2 µM | [2] 33.4 µM and 21.6 µM and 16.9 µM | [3] 25.5 µM and 33.4 µM | [4] 15.4 µM | [5] 11.2 µM | [7] 33.4 µM and 25.1 µM and 9.23 µM
inactive: [3] | [9] | [6] | [10]

Oc1ccc(Cl)cc1Cl
inactive: [1] | [2] | [4] | [5] | [7]

COS(=O)(=O)OC
inactive: [1] | [2] | [3] | [4] | [5] | [10]

ClC1=C(Cl)[C@]2(Cl)[C@@H]3[C@H]4C[C@H]([C@@H]5O[C@H]45)[C@@H]3[C@@]1(Cl)C2(Cl)Cl
inactive: [1] | [2] | [4] | [6] | [7]
active: [9] 0.859 µM | [5] 8.62 µM

Cc1ccc(O)c(C)c1
inactive: [1] | [2] | [3] | [4] | [9] | [5] | [7] | [10]

O=C(O)C(F)(F)C(F)(F)C(F)(F)C(F)(F)C(F)(F)C(F)(F)C(F)(F)C(F)(F)F
inactive: [1] | [3] | [4] | [5] | [10]
active: [1] 40.2 µM and 43.3 µM | [2] 15.9 µM and 27.4 µM and 22.5 µM | [5] 49.7 µM and 48 µM | [7] 43.4 µM and 70 µM and 42.3 µM

O=NN(c1ccccc1)c1ccccc1
inactive: [1] | [2] | [3] | [4] | [7]
active: [5] 6.14 µM

Oc1c(Cl)c(Cl)c(Cl)c(Cl)c1Cl
active: [1] 17 µM and 9.54 µM | [4] 33.7 µM | [5] 15.4 µM and 14.7 µM | [7] 4.28 µM and 2.53 µM and 7.91 µM
inactive: [2] | [4] | [6] | [10]

From PubChem BioAssay (EPA / NIEHS)
